Data taken from PubChem BioAssay (NCI).
About 83,000 compounds went through this panel and 20% of them were active in at least one assay; those are over-represented in the sample as a whole.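 Cell lines were cultured in 96-well plates, exposed to a single compound concentration, and assessed for percent growth 48 hours later.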 Activity calls are given as the source filed them. Rule for the calls: active = growth percent below 10; inactive = the rest.

Key:
Experiment in all cases: NCI-60 one-dose screen, 48 h (100 = growth as untreated, 0 = no growth, -100 = all killed)
Conditions in all cases: 10 µM unless noted
SR leukemia = test system: SR leukemia
RPMI-8226 leukemia = test system: RPMI-8226 leukemia
OVCAR-8 ovarian = test system: OVCAR-8 ovarian
OVCAR-5 ovarian = test system: OVCAR-5 ovarian
OVCAR-4 ovarian = test system: OVCAR-4 ovarian
SK-OV-3 ovarian = test system: SK-OV-3 ovarian
IGROV1 ovarian = test system: IGROV1 ovarian
OVCAR-3 ovarian = test system: OVCAR-3 ovarian
HS 578T breast = test system: HS 578T breast
NCI/ADR-RES ovarian = test system: NCI/ADR-RES ovarian
T-47D breast = test system: T-47D breast
BT-549 breast = test system: BT-549 breast
MDA-MB-435 melanoma = test system: MDA-MB-435 melanoma
SW-620 colon = test system: SW-620 colon
MCF7 breast = test system: MCF7 breast
HCT-116 colon = test system: HCT-116 colon
HCC-2998 colon = test system: HCC-2998 colon
KM12 colon = test system: KM12 colon

Measured: growth

COc1ccc(-c2cc(-c3cc(OC)c(OC)c(OC)c3)c(C#N)c(=O)n2CCCCC(=O)NO)cc1
inactive: SR leukemia 13.3% | RPMI-8226 leukemia 35.9% | OVCAR-8 ovarian 42.4% | OVCAR-5 ovarian 76.6% | OVCAR-4 ovarian 67% | SK-OV-3 ovarian 87.1% | IGROV1 ovarian 60.2% | OVCAR-3 ovarian 62.1% | HS 578T breast 45% | NCI/ADR-RES ovarian 38.8% | T-47D breast 50.7% | BT-549 breast 92.7% | MDA-MB-435 melanoma 37.7% | SW-620 colon 47.9% | MCF7 breast 66.5% | HCT-116 colon 25.1% | HCC-2998 colon 87.5% | KM12 colon 73.1%

CC(C)=CCCC(C)c1ccc(C)c2c1OCN(CCCCCO)C2 (stereo unspecified)
inactive: SR leukemia 66.6% | RPMI-8226 leukemia 76.7% | OVCAR-8 ovarian 90.1% | OVCAR-5 ovarian 87.4% | OVCAR-4 ovarian 95.4% | SK-OV-3 ovarian 88.8% | IGROV1 ovarian 90.4% | OVCAR-3 ovarian 99.7% | HS 578T breast 81.2% | NCI/ADR-RES ovarian 75.9% | T-47D breast 88.1% | BT-549 breast 72.1% | MDA-MB-435 melanoma 97.1% | SW-620 colon 94.9% | MCF7 breast 88.7% | HCT-116 colon 68.6% | HCC-2998 colon 73.5% | KM12 colon 104%

CC1OC(n2c3ccccc3c3c4c(c5c6ccccc6[nH]c5c32)C(=O)N(CCN2CCCC2)C4=O)CC(O)C1O (stereo unspecified)
inactive: OVCAR-8 ovarian 53.1% | OVCAR-5 ovarian 78.1% | OVCAR-4 ovarian 22.9% | SK-OV-3 ovarian 32.1% | IGROV1 ovarian 48.9% | OVCAR-3 ovarian 60.2% | HS 578T breast 58.2% | NCI/ADR-RES ovarian 54.1% | T-47D breast 51.9% | BT-549 breast 65.6% | MDA-MB-435 melanoma 41.8% | SW-620 colon 17.7% | HCT-116 colon 25.8% | HCC-2998 colon 22% | KM12 colon 26.3%
active: SR leukemia -2.62% | RPMI-8226 leukemia 5.56% | MCF7 breast 9.93%

COc1cc(-c2csc(NC(=O)c3ccc(N4CCOCC4)c(C(F)(F)F)c3)n2)cc(OC)c1OC
inactive: SR leukemia 23.3% | OVCAR-5 ovarian 83.9% | OVCAR-4 ovarian 23.1% | SK-OV-3 ovarian 74.5% | IGROV1 ovarian 29.5% | OVCAR-3 ovarian 38.3% | HS 578T breast 60% | MDA-MB-435 melanoma 35.1% | SW-620 colon 48.9% | MCF7 breast 19.2% | HCT-116 colon 16% | HCC-2998 colon 60.2% | KM12 colon 16.9%
active: RPMI-8226 leukemia 6.74% | OVCAR-8 ovarian 2.22% | NCI/ADR-RES ovarian 3.62% | T-47D breast -5.81% | BT-549 breast -7.47%

CCOC(=O)C1=C(C)NC(=O)NC1c1c(Cl)n(CCCl)c2ccccc12 (stereo unspecified)
inactive: SR leukemia 102% | RPMI-8226 leukemia 77.3% | OVCAR-8 ovarian 96.7% | OVCAR-5 ovarian 101% | OVCAR-4 ovarian 112% | SK-OV-3 ovarian 104% | IGROV1 ovarian 103% | OVCAR-3 ovarian 98.5% | HS 578T breast 93.1% | NCI/ADR-RES ovarian 97.1% | T-47D breast 101% | BT-549 breast 92% | MDA-MB-435 melanoma 101% | SW-620 colon 96.8% | MCF7 breast 98.7% | HCT-116 colon 95.1% | HCC-2998 colon 96.3% | KM12 colon 97.4%

Cc1ccc2c(Cn3cc(CSc4nc5ccccc5o4)nn3)cc(=O)oc2c1
inactive: SR leukemia 99.6% | RPMI-8226 leukemia 100% | OVCAR-8 ovarian 97.4% | OVCAR-5 ovarian 116% | OVCAR-4 ovarian 107% | SK-OV-3 ovarian 81% | IGROV1 ovarian 107% | OVCAR-3 ovarian 115% | HS 578T breast 107% | NCI/ADR-RES ovarian 99.3% | T-47D breast 100% | BT-549 breast 104% | MDA-MB-435 melanoma 102% | SW-620 colon 106% | MCF7 breast 100% | HCT-116 colon 104% | HCC-2998 colon 115% | KM12 colon 113%

CS(=O)(=O)Nc1cc(-c2ccc3ncnc(Nc4ccc5c(cnn5Cc5ccc(F)cc5)c4)c3c2)cnc1Cl
inactive: SR leukemia 34% | OVCAR-8 ovarian 67.9% | OVCAR-5 ovarian 44.7% | OVCAR-4 ovarian 71% | SK-OV-3 ovarian 47.5% | NCI/ADR-RES ovarian 90% | MDA-MB-435 melanoma 45.3% | SW-620 colon 43.1% | MCF7 breast 14.4% | HCT-116 colon 57% | HCC-2998 colon 59.1% | KM12 colon 71.8%
active: RPMI-8226 leukemia 9.43% | IGROV1 ovarian -15.7% | OVCAR-3 ovarian 9.71% | HS 578T breast -9.56% | T-47D breast 5.06% | BT-549 breast 9.27%

CCCCCOC(=O)c1c(C)[nH]c(/C=C2\N=C(c3ccc[nH]3)C=C2OC)c1C
active: SR leukemia -30% | RPMI-8226 leukemia -43.6% | OVCAR-8 ovarian 7.42% | OVCAR-5 ovarian -47.1% | OVCAR-4 ovarian -7.23% | SK-OV-3 ovarian 8.75% | IGROV1 ovarian -14.1% | OVCAR-3 ovarian -52.4% | HS 578T breast -23.5% | NCI/ADR-RES ovarian 5.69% | T-47D breast -42.5% | BT-549 breast 2.11% | MDA-MB-435 melanoma -16.9% | SW-620 colon -1.61% | MCF7 breast -61.2% | HCT-116 colon -85.7% | HCC-2998 colon -20.1% | KM12 colon -13.6%

Cn1cc(-c2csc(-c3c[nH]c4ccc(Br)cc34)n2)c2ccnc(Cl)c21
inactive: SR leukemia 31.6% | RPMI-8226 leukemia 51.4% | OVCAR-8 ovarian 63.8% | OVCAR-5 ovarian 114% | OVCAR-4 ovarian 53.6% | SK-OV-3 ovarian 78.1% | IGROV1 ovarian 65.9% | OVCAR-3 ovarian 77.4% | HS 578T breast 68.7% | NCI/ADR-RES ovarian 65.6% | T-47D breast 25.9% | BT-549 breast 84.1% | MDA-MB-435 melanoma 78.5% | MCF7 breast 46.6% | HCT-116 colon 49.8% | HCC-2998 colon 82.9% | KM12 colon 50.8%
active: SW-620 colon 8.27%

COc1ccc(C2CC(c3ccc(Nc4nc(Nc5ccccc5)nc(Nc5ccccc5)n4)cc3)=NN2C(C)=O)cc1 (stereo unspecified)
inactive: SR leukemia 88.2% | RPMI-8226 leukemia 73.7% | OVCAR-8 ovarian 83% | OVCAR-5 ovarian 104% | OVCAR-4 ovarian 89.7% | SK-OV-3 ovarian 124% | IGROV1 ovarian 118% | OVCAR-3 ovarian 91.4% | HS 578T breast 102% | NCI/ADR-RES ovarian 89.7% | T-47D breast 73.4% | BT-549 breast 166% | MDA-MB-435 melanoma 93.7% | SW-620 colon 104% | MCF7 breast 129% | HCT-116 colon 96.5% | HCC-2998 colon 110% | KM12 colon 112%

COCCNC(=O)Nc1ccc2nc(-c3cccs3)c(-c3cccs3)nc2c1
inactive: SR leukemia 67% | RPMI-8226 leukemia 92.1% | OVCAR-8 ovarian 93.4% | OVCAR-5 ovarian 87.9% | OVCAR-4 ovarian 98.2% | SK-OV-3 ovarian 98.8% | IGROV1 ovarian 89% | OVCAR-3 ovarian 106% | HS 578T breast 93.6% | NCI/ADR-RES ovarian 90.1% | T-47D breast 58.1% | BT-549 breast 94.4% | MDA-MB-435 melanoma 94.1% | SW-620 colon 89.2% | MCF7 breast 78.9% | HCT-116 colon 92.7% | HCC-2998 colon 101% | KM12 colon 95.2%

Fc1cnccc1C1CC(c2ccc(N3CCNCC3)cc2)=NN1 (stereo unspecified)
inactive: SR leukemia 90.4% | RPMI-8226 leukemia 92.5% | OVCAR-8 ovarian 95.1% | OVCAR-5 ovarian 111% | OVCAR-4 ovarian 108% | SK-OV-3 ovarian 85% | IGROV1 ovarian 68% | OVCAR-3 ovarian 98.8% | HS 578T breast 89.2% | NCI/ADR-RES ovarian 106% | T-47D breast 82.2% | BT-549 breast 85.3% | MDA-MB-435 melanoma 105% | SW-620 colon 93.5% | MCF7 breast 73% | HCT-116 colon 73.8% | HCC-2998 colon 102% | KM12 colon 96.2%

C=C(C)[C@@H]1CC[C@]2(CO)CC[C@]3(C)[C@H](CC[C@@H]4[C@@]5(C)CC[C@H](NCO)C(C)(C)[C@@H]5CC[C@]43C)[C@@H]12
active: SR leukemia -29.5% | RPMI-8226 leukemia -42% | OVCAR-8 ovarian -43.8% | OVCAR-5 ovarian -91.2% | OVCAR-4 ovarian -93.7% | SK-OV-3 ovarian -87.5% | IGROV1 ovarian -94.1% | OVCAR-3 ovarian -81.9% | HS 578T breast -58.3% | NCI/ADR-RES ovarian -53.6% | T-47D breast -42.9% | MDA-MB-435 melanoma -84.5% | SW-620 colon -79.7% | MCF7 breast -62.8% | HCT-116 colon -62.1% | HCC-2998 colon -63.3% | KM12 colon -77.5%
inactive: BT-549 breast 74.3%

CN(C)Cc1ccc(O)c(C(=O)O)c1
inactive: SR leukemia 97.8% | RPMI-8226 leukemia 104% | OVCAR-8 ovarian 108% | OVCAR-5 ovarian 108% | OVCAR-4 ovarian 118% | SK-OV-3 ovarian 106% | IGROV1 ovarian 95.6% | OVCAR-3 ovarian 111% | HS 578T breast 109% | NCI/ADR-RES ovarian 105% | T-47D breast 109% | BT-549 breast 112% | MDA-MB-435 melanoma 107% | SW-620 colon 106% | MCF7 breast 107% | HCT-116 colon 109% | HCC-2998 colon 109% | KM12 colon 108%

O=S(=O)(Nc1cc(F)cc(Cl)c1)c1ccc(-c2cnc(C3CC3)o2)cc1
inactive: SR leukemia 25.4% | RPMI-8226 leukemia 28.9% | OVCAR-8 ovarian 39.8% | OVCAR-5 ovarian 50.8% | OVCAR-4 ovarian 52.5% | SK-OV-3 ovarian 44.2% | IGROV1 ovarian 30% | OVCAR-3 ovarian 10.2% | NCI/ADR-RES ovarian 21.9% | T-47D breast 31.7% | BT-549 breast 40.6% | SW-620 colon 12% | MCF7 breast 13.7% | HCT-116 colon 28.1% | HCC-2998 colon 54.9% | KM12 colon 29.4%
active: HS 578T breast -3.79% | MDA-MB-435 melanoma 1.17%

CCOc1ccccc1Cn1ccnc1CCc1c(Cl)c(O)cc(O)c1C(=O)OC
inactive: SR leukemia 91.5% | RPMI-8226 leukemia 86.9% | OVCAR-8 ovarian 97.7% | OVCAR-5 ovarian 95.8% | OVCAR-4 ovarian 114% | SK-OV-3 ovarian 91.9% | IGROV1 ovarian 94.8% | OVCAR-3 ovarian 106% | HS 578T breast 107% | NCI/ADR-RES ovarian 93.5% | T-47D breast 92.4% | BT-549 breast 98.8% | MDA-MB-435 melanoma 110% | SW-620 colon 104% | MCF7 breast 91.7% | HCT-116 colon 89.3% | HCC-2998 colon 97.8% | KM12 colon 98.4%

COC(CC(F)F)c1cn(S(=O)(=O)c2ccc(C)cc2)c2ccccc12 (stereo unspecified)
inactive: SR leukemia 12.2% | RPMI-8226 leukemia 32.1% | OVCAR-8 ovarian 58.5% | OVCAR-5 ovarian 33.3% | OVCAR-4 ovarian 65.5% | SK-OV-3 ovarian 18.1% | IGROV1 ovarian 35.8% | HS 578T breast 32.5% | NCI/ADR-RES ovarian 36.3% | T-47D breast 30.8% | BT-549 breast 34.9% | SW-620 colon 12.9% | MCF7 breast 13.6% | HCT-116 colon 17.2% | HCC-2998 colon 63.3% | KM12 colon 19.3%
active: OVCAR-3 ovarian 7.08% | MDA-MB-435 melanoma -43.8%
